Screening data as filed in PubChem BioAssay.
Sm TGR block = qHTS Assay for the Inhibitors of Schistosoma Mansoni Peroxiredoxins; Schistosoma mansoni thioredoxin glutathione reductase (TGR), Q962Y6; purified TGR, DTNB reduction, TNB absorbance 405 nm; Potency, µM (series often up to 114 µM), for inactives: at the top dose activity change, negative = inhibition, actives largely listed as inhibitors; 360,000 tested, 3% active; active = well fitted inhibition curve with a large enough effect; inconclusive = small, poorly fitted or top-dose-only effect; inactive = no such curve, though single readings can be large or run the other way; also: potency is read from the fitted curve at half-maximal effect; % is scaled to controls: 0 for no effect and ±100 for the full control effect; nearly all actives have a fitted effect of over 60% in size
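First, TGR (20 nM dispensed) and NADPH were mixed with compound. Second, a 15 min room-temperature incubation followed. Third, further NADPH and then DTNB were added to start the reaction. Finally, TNB absorbance was monitored kinetically.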
Cycloheximide cs = Cycloheximide Counterscreen for Small Molecule Inhibitors of Shiga Toxin. cell reporter, cycloheximide protein synthesis inhibition counterscreen. max response, %. 300,000 tested, 12% active. AID 2314, 2010; in the data active = max response mostly above about 13%, no sharp cut-off; inactive = mostly below about 14%; also: read at 38.3 µM for the half of the compounds with a filed dose; 0% is about no effect
Shiga inhibitor = A qHTS for Small Molecule Inhibitors of Shiga Toxin. Vero cells, Shiga toxin protein synthesis inhibition reporter. inhibition, % at 38.7 µM. 290,000 tested, 9.2% active. AID 2315, 2010; in the data active = inhibition mostly above about 28%, no sharp cut-off; inactive = mostly below about 43%; also: 0% is about no effect
FMDV antiviral = High Throughput Screening for Foot and Mouth Disease Virus Antivirals; FMDV antiviral cell-based qHTS; Potency, µM (top dose mostly 57.9 µM), for inactives: at the top dose activity change, negative = inhibition, actives largely listed as inhibitors; 410,000 tested, 1.2% active; AID 1159524, 2015; calls by dose curve; tested in HEK293T cells; also: read-out not given here; potency is read from the fitted curve at half-maximal effect; % is scaled to controls: 0 for no effect and ±100 for the full control effect; nearly all actives have a fitted effect of over 45% in size
* = called active by the depositor; ? = inconclusive; · = no result shown; [ ] = another dose, or the depositor's remark. An excerpt weighted towards active compounds, which were near 12% of everything screened.

SMILES | Sm TGR block | Cycloheximide cs | Shiga inhibitor | FMDV antiviral
Cc1ccc(CNC(=O)CSCc2ccccc2)cc1 | 1% | 29* | 71* | 28%
COc1ccc(C(=O)NCc2ccc3c(c2)CCN3C(=O)c2cccc(C)c2)cc1OC | -5% | · | · | -3%
O=C(CSc1ccccc1)NCc1ccc(F)cc1 | · | 40* | 80* | 53%
CSc1ccc(CCNC(=O)CCc2c(C)nc3c(-c4ccccc4)c(C)nn3c2C)cc1 | 2% | · | · | ?
O=C(C1CCN(C2CC(=O)N(Cc3ccccc3)C2=O)CC1)N1CCCCCC1 (stereo not given) | 22µM* | 9 | -9 | -15%
COc1ccc(Nc2nc(N)nc(CSC(=S)N3CCN(c4ccccc4)CC3)n2)cc1 | -3% | 1 | -2 | -27%
Cc1sc(NC(=O)C2CCCCC2C(=O)O)c(C(N)=O)c1-c1ccc(C(C)(C)C)cc1 (stereo not given) | -33% | -2 | -11 | 0%
CC(=O)N1CCc2c(sc3c2c(=O)n(-c2ccccc2)c(=O)n3Cc2cccc(C(F)(F)F)c2)C1 | 1% | · | · | -26%
O=C(N/N=C/C=C\c1ccccc1[N+](=O)[O-])c1cccs1 | -15% | 12 | 12 | 34%
Cn1c(=O)c(C(=O)Nc2cnccn2)c(O)c2ccccc21 | -2% | 18 | 27 | ·
O=C(N/N=C/c1cn(-c2cccs2)nc1-c1ccccc1)c1ccccc1O | -4% | 49* | 94* | 20µM*
Cc1nn2c(=O)cc(COC(=O)c3ccc(NC(=O)c4cccs4)cc3)nc2s1 | -2% | · | · | 14µM*
CCC(=O)Nc1ccccc1-c1nc2ccccc2n(C(CC)C(=O)Nc2cccc(C(C)=O)c2)c1=O (stereo not given) | 8% | · | · | -9%
COc1ccccc1CNC(=O)c1ccc2c(c1)sc1nc(-c3ccc(F)cc3)cn12 | 29% | · | · | -18%
Cc1ccc(S(=O)(=O)Nc2ccc(Nc3ccccc3)cc2)cc1 | -24% | -3 | -2 | 8%
CCOC(=O)c1[nH]c(C)c(CCC(=O)Nc2cc(Cl)c(OC)cc2OC)c1C | -29% | · | · | -2%
CCOC(=O)c1sc(N(Cc2ccccc2)C(=O)CSc2nnc(C3CC3)n2N)nc1C | 0% | 17* | 79* | 35%
Cc1nc(Nc2ccccc2Cl)sc1C(=O)Nc1ccccc1 | 1% | 19* | 22 | 17%
COc1cc(Cl)c(NS(=O)(=O)c2ccc(-c3coc(C)n3)cc2)c(OC)c1 | -1% | · | · | ?
COc1ccccc1C1=Nn2c(nc3sc(C(=O)Nc4ccccc4Cl)c(C)c3c2=O)SC1 | -8% | · | · | -8%
Cc1cc2c(c(=O)n1Cc1cccnc1)C(c1cccs1)C(C#N)=C(N)O2 (stereo not given) | 10µM* | 8 | 21 | -23%
Cc1ccc(S(=O)(=O)N(C)c2ccc(C(=O)N3CCN(Cc4ccc5c(c4)OCO5)CC3)cc2)cc1 | 0% | -2 | 8 | 16µM*
CN(Cc1nc(-c2ccccn2)no1)S(=O)(=O)c1ccc(Cl)cc1 | 0% | 0 | 9 | 4%
CCOC(=O)c1c(C)oc2nc(C)nc(NCC3CCN(Cc4ccccc4C)CC3)c12 | 4% | · | · | -9%
COc1ccc(C(=O)Nc2cccc(/C(C)=N/NC(=O)c3ccc([N+](=O)[O-])c(C)c3)c2)cc1OC | ? | 25 | 27 | ?
SMILES | Sm TGR block | Cycloheximide cs | Shiga inhibitor | FMDV antiviral
Cc1csc(C(C#N)C(=O)c2cc3ccccc3o2)n1 (stereo not given) | -4% | 25* | 55* | -7%
CCOC(=O)c1c(C)[nH]c(C(=O)COC(=O)C2(C)CC2(Cl)Cl)c1C (stereo not given) | 0% | 53* | 49 | -16%
Cc1nn(-c2ccc(Br)cc2)c(=O)c2ccccc12 | 10% | 70* | 125* | 9%
CCOc1ccc(Nc2nc(N)nc(CSC(=S)N3CCN(c4ccccc4)CC3)n2)cc1 | 0% | 4 | 25 | -23%
CCCCCOc1ccc(NC(=O)Cn2c(-c3cncs3)nc3ccccc32)cc1 | 3% | · | · | -8%
Nc1cccc(Nc2ccccc2)c1 | 40µM* | 6 | 5 | -2%
CCc1ccccc1OCC(=O)Nc1ccc(N2CCCC2)cc1C | 16µM* | · | · | -19%
C=CCN(CC=C)C(=S)Nc1ccc2nsnc2c1 | ? | 26* | 60* | 17%
COc1ccc(-c2nc3cc(NC(=O)COc4ccc(C)c(C)c4)ccc3o2)cc1 | 1% | · | · | 26%
Cn1c(NCc2ccco2)nc2c1c(=O)n(Cc1ccc(Cl)c(Cl)c1)c(=O)n2C | 6% | -5 | -20 | 32µM*
COc1cc(Cl)c(C)cc1NC(=O)C1CCN(c2nc3ccccc3n3cccc23)CC1 | -17% | · | · | 0%
COc1ccc(N2C(=O)CC(N3CCN(c4nc5ccccc5s4)CC3)C2=O)cc1 (stereo not given) | 20µM* | -1 | -4 | ?
CCS(=O)(=O)CCSc1nc2c(cc1C#N)CCCC2 | 2% | 12* | 18 | ·
